PubChem BioAssay AID1159580 (chemical genetic matrix, 2015)
Out of some 5,500 compounds screened, about 2,000 (36%) were called active. About 18% were inconclusive and are not listed. No stated cut-off is given here; in the data, active means normalized growth mostly below about 0.91 (no sharp cut-off); inconclusive means no clear call, values can overlap the other calls; inactive means mostly above about 0.92. The list shows a part of the results.

Assay: chemical genetic growth profiling, strain panel (AID 1159580);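 further: tested at 20 µM; growth read once vehicle control cultures reached saturation at 30 °C; 1 = growth at the plate median or of vehicle wells; lower values mean less growth of the strain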
Conditions: growth OD

Measured: normalized growth

COC1=CC(=O)C=C(OC)C1=O
inactive: S. cerevisiae deletion strains, locus YKL009W, strain mrt4, active compounds read low 0.956 | S. cerevisiae deletion strains, locus YKL068W, active compounds read low 0.972 | S. cerevisiae deletion strains, locus YKL085W, strain MDH1 (second series), active compounds read low 0.981 | S. cerevisiae deletion strains, locus YKL085W, strain MDH1, active compounds read low 0.981 | S. cerevisiae deletion strains, locus YKL160W, strain elf1, active compounds read low 0.971 | S. cerevisiae deletion strains, locus YKL190W, strain CNB1, active compounds read low 0.989 | S. cerevisiae deletion strains, locus YKR001C, strain vps1, active compounds read low 0.995 | S. cerevisiae deletion strains, locus YKR026C, strain gcn3, active compounds read low 0.995 | S. cerevisiae deletion strains, locus YKR091W, strain srl3, active compounds read low 1 | S. cerevisiae deletion strains, locus YLL001W, strain dnm1, active compounds read low 0.996 | S. cerevisiae deletion strains, locus YLL026W, active compounds read low 0.991 | S. cerevisiae deletion strains, locus YLL041C, strain sdh2, active compounds read low 1.01 | S. cerevisiae deletion strains, locus YLR027C, strain aat2, active compounds read low 0.997 | S. cerevisiae deletion strains, locus YLR039C, strain RIC1, active compounds read low 0.981 | S. cerevisiae deletion strains, locus YLR058C, strain SHM2, active compounds read low 0.988 | S. cerevisiae deletion strains, locus YLR102C, strain apc9, active compounds read low 0.982 | S. cerevisiae deletion strains, locus YLR113W, strain HOG1, active compounds read low 0.998 | S. cerevisiae deletion strains, locus YLR221C, strain rsa3, active compounds read low 1 | S. cerevisiae deletion strains, locus YLR258W, strain gsy2, active compounds read low 0.997 | S. cerevisiae deletion strains, locus YLR262C, strain YPT6 (second series), active compounds read low 0.946 | S. cerevisiae deletion strains, locus YLR262C, strain YPT6, active compounds read low 0.967 | S. cerevisiae deletion strains, locus YLR268W, strain sec22, active compounds read low 0.989 | S. cerevisiae deletion strains, locus YLR320W, strain mms22, active compounds read low 0.955 | S. cerevisiae deletion strains, locus YLR330W, strain CHS5, active compounds read low 0.997 | S. cerevisiae deletion strains, locus YLR342W, strain FKS1 (second series), active compounds read low 1.02 | S. cerevisiae deletion strains, locus YLR342W, strain FKS1, active compounds read low 0.976 | S. cerevisiae deletion strains, locus YLR357W, strain rsc2, active compounds read low 0.99 | S. cerevisiae deletion strains, locus YLR370C, strain arc18, active compounds read low 1.01 | S. cerevisiae deletion strains, locus YLR371W, strain rom2, active compounds read low 0.989 | S. cerevisiae deletion strains, locus YLR384C, strain iki3, active compounds read low 0.986 | S. cerevisiae deletion strains, locus YLR418C, strain cdc73, active compounds read low 0.999 | S. cerevisiae deletion strains, locus YML016C, strain PPZ1, active compounds read low 0.994 | S. cerevisiae deletion strains, locus YML032C, strain rad52, active compounds read low 0.973 | S. cerevisiae deletion strains, locus YML120C, strain ndi1, active compounds read low 1.01 | S. cerevisiae deletion strains, locus YML124C, strain tub3, active compounds read low 0.987 | S. cerevisiae deletion strains, locus YMR058W, strain fet3, active compounds read low 1.02 | S. cerevisiae deletion strains, locus YMR078C, strain ctf18, active compounds read low 0.999 | S. cerevisiae deletion strains, locus YMR125W, strain sto1, active compounds read low 1.02 | S. cerevisiae deletion strains, locus YMR129W, active compounds read low 0.999 | S. cerevisiae deletion strains, locus YMR205C, strain PFK2, active compounds read low 0.983 | S. cerevisiae deletion strains, locus YMR223W, strain ubp8, active compounds read low 0.993 | S. cerevisiae deletion strains, locus YMR231W, strain pep5, active compounds read low 1.01 | S. cerevisiae deletion strains, locus YMR307W, strain GAS1, active compounds read low 1.12 | S. cerevisiae deletion strains, locus YNL067W, strain RPL9B, active compounds read low 0.997 | S. cerevisiae deletion strains, locus YNL071W, strain lat1, active compounds read low 0.989 | S. cerevisiae deletion strains, locus YNL183C, strain NPR1, active compounds read low 0.95 | S. cerevisiae deletion strains, locus YNL209W, strain ssb2, active compounds read low 0.996 | S. cerevisiae deletion strains, locus YNL233W, strain BNI4, active compounds read low 1.02 | S. cerevisiae deletion strains, locus YNL248C, strain rpa49, active compounds read low 1.01 | S. cerevisiae deletion strains, locus YNL250W, strain rad50, active compounds read low 0.987 | S. cerevisiae deletion strains, locus YNL271C, strain bni1, active compounds read low 0.99 | S. cerevisiae deletion strains, locus YNL298W, strain CLA4, active compounds read low 0.999 | S. cerevisiae deletion strains, locus YNL307C, strain MCK1, active compounds read low 0.992 | S. cerevisiae deletion strains, locus YNL322C, strain KRE1 (second series), active compounds read low 0.996 | S. cerevisiae deletion strains, locus YNL322C, strain KRE1, active compounds read low 0.993 | S. cerevisiae deletion strains, locus YNR049C, strain mso1, active compounds read low 1 | S. cerevisiae deletion strains, locus YNR052C, strain pop2, active compounds read low 1.01 | S. cerevisiae deletion strains, locus YOL006C, strain TOP1, active compounds read low 1.17 | S. cerevisiae deletion strains, locus YOL012C, strain htz1 0.746 | S. cerevisiae deletion strains, locus YOL147C, strain pex11, active compounds read low 0.988 | S. cerevisiae deletion strains, locus YOR001W, strain rrp6, active compounds read low 1 | S. cerevisiae deletion strains, locus YOR061W, strain CKA2, active compounds read low 0.965 | S. cerevisiae deletion strains, locus YOR069W, strain VPS5, active compounds read low 0.991 | S. cerevisiae deletion strains, locus YOR070C, strain gyp1, active compounds read low 0.996 | S. cerevisiae deletion strains, locus YOR080W, strain dia2, active compounds read low 1.01 | S. cerevisiae deletion strains, locus YOR083W, strain WHI5, active compounds read low 0.927 | S. cerevisiae deletion strains, locus YOR106W, strain vam3, active compounds read low 0.97 | S. cerevisiae deletion strains, locus YOR136W, strain idh2, active compounds read low 0.972 | S. cerevisiae deletion strains, locus YOR144C, strain elg1, active compounds read low 0.994 | S. cerevisiae deletion strains, locus YOR184W, strain ser1, active compounds read low 0.982 | S. cerevisiae deletion strains, locus YOR231W, strain MKK1, active compounds read low 1.01 | S. cerevisiae deletion strains, locus YOR265W, strain rbl2, active compounds read low 0.994 | S. cerevisiae deletion strains, locus YOR270C, strain vph1, active compounds read low 0.94 | S. cerevisiae deletion strains, locus YOR290C, strain snf2, active compounds read low 0.991 | S. cerevisiae deletion strains, locus YOR316C, strain cot1, active compounds read low 0.986 | S. cerevisiae deletion strains, locus YPL051W, strain arl3, active compounds read low 0.998 | S. cerevisiae deletion strains, locus YPL055C, strain LGE1, active compounds read low 1.04 | S. cerevisiae deletion strains, locus YPL078C, strain atp4, active compounds read low 0.962 | S. cerevisiae deletion strains, locus YPL106C, strain sse1, active compounds read low 0.994 | S. cerevisiae deletion strains, locus YPL240C, strain hsp82, active compounds read low 0.991 | S. cerevisiae deletion strains, locus YPL241C, strain CIN2, active compounds read low 0.986 | S. cerevisiae deletion strains, locus YPL256C, strain CLN2, active compounds read low 1.01 | S. cerevisiae deletion strains, locus YPR119W, strain clb2, active compounds read low 0.981 | S. cerevisiae deletion strains, locus YPR141C, strain kar3, active compounds read low 0.983 | S. cerevisiae deletion strains, locus YPR163C, strain tif3, active compounds read low 1 | S. cerevisiae deletion strains, locus YPR167C, strain met16, active compounds read low 0.976 | S. cerevisiae deletion strains, strain wtn01, active compounds read low 0.981 | S. cerevisiae strains, strain wild type, active compounds read low 1
